From PubChem BioAssay (NCI) come the findings set out here.

Compounds without any hit were thinned out: in the full panel of roughly 83,000, 20% have a hit.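 The test compound was applied at a single concentration to cells in 96-well plates for 48 hours, and percent growth was recorded.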 A number with no mark means an inactive call. Active and inactive are the calls of the source. Rule for the calls: active = growth percent below 10; inactive = the rest.

Common to all, as to experiment: NCI-60 one-dose screen, 48 h (100 = growth as untreated, 0 = no growth, -100 = all killed)
What all share (conditions): 10 µM unless noted

In assay [1] the test system is HT29 colon.
Assay [2] deals with SNB-75 CNS.
For assay [3], the system named is SNB-19 CNS.
In assay [4] the test system is U251 CNS.
The test system of assay [5] is PC-3 prostate.
The subject of assay [6] is SK-MEL-5 melanoma.
In assay [7] the test system is LOX IMVI melanoma.
Assay [8] deals with SK-MEL-28 melanoma.
The test system of assay [9] is SK-MEL-2 melanoma.
For assay [10], the system named is UACC-62 melanoma.

For `COc1cc2c(-c3nc4cc(Cl)c(F)cc4s3)cc(=O)oc2c(C)c1OC`, the growth was -80% (active) in assay [1]; -90.3% (active) in assay [2]; 34.7% in assay [3]; -92.3% (active) in assay [4]; 19.2% in [5]; -84.2% (active) in assay [6]. For the same compound, the figures for the growth in assay [7], in assay [8] and in assay [9] were -73.5% (active), -28.6% (active) and -82.2% (active), respectively.
As for `O=C(NCCCO)c1cc(Cl)ccc1O`, the growth in assay [1] is 3.68% (active); in [2] it was 27.8%; in [3], 31.1%; in assay [4] it was 12.3%; in assay [5], 7.13% (active); in assay [6], 18.4%. Moreover, the growth in assay [7] is 13.3%; in assay [8], 38%; in assay [9], -19% (active).
Consider `O=C1c2nsnc2C(=O)c2c(F)c(F)c(F)c(F)c21`, for which the growth in [1] is -54.8% (active); in [2], -76.4% (active); in [3], -86.8% (active); in [4], -76.3% (active); in [5] it was 7.59% (active); in assay [6] it was -61.1% (active). Besides, the results for the growth in assay [7], in assay [8] and in assay [9] were -49.4% (active), -92.5% (active) and -75.4% (active), respectively.
Regarding `Oc1ccccc1/C=N\Nc1ccccc1`, the growth in [1] is 95.9%; in assay [2] it was 71.9%; in assay [3], 86%; in assay [4], 75.9%; in assay [5], 36.3%; in assay [10], -5.08% (active). In addition, the growth in [7] is 53%; in [8], 102%; in assay [9], 92.1%.
On to `NC(=O)c1ncn([C@@H]2O[C@H](CO)[C@@H](O)[C@H]2O)n1`, for which the growth in assay [1] is 52.5%; in assay [2], 92.2%; in assay [3] it was 96.2%; in [4], 94.7%; in [5], 86%; in assay [10], 104%. The figures for the growth in [7], in assay [8] and in [9] were 84.2%, 115% and 103%, respectively.
Regarding `Cc1scc2c1N(C(=O)CN1CCN(C)CC1)c1ccccc1NC2=O`, the growth is 104% in assay [1]; 110% in [2]; 111% in [3]; 99.6% in assay [4]; 98% in [5]; 109% in assay [10]. For the same compound, the growth was 99.7% in [7], 110% in assay [8] and 113% in assay [9].
On to `Cn1[nH]cc(/C=N/C(N)=O)c1=O`, for which the growth in assay [1] was 115%; in assay [2], 106%; in assay [3], 106%; in assay [4], 103%; in assay [5] it was 108%; in assay [10], 105%. Moreover, the growth in [7] was 96.1%; in assay [8], 115%.
On to `CN(CCOc1ccc(CC2SC(=O)NC2=O)cc1)c1ccccn1` (configuration not stated), for which the growth is 117% in assay [1]; 96.3% in assay [2]; 105% in assay [3]; 90.7% in assay [4]; 105% in assay [5]; 93.1% in assay [10]. The growth in assay [7] is 92.8%; in [8], 111%; in assay [9] it was 117%.
For the compound `COc1cc([C@@H]2c3cc4c(cc3C(O[C@@H]3O[C@@H]5CO[C@@H](c6cccs6)OC5[C@H](O)[C@H]3O)C3COC(=O)[C@@H]32)OCO4)cc(OC)c1O` (some centres not stated), the growth was -24.8% (active) in [1]; -37% (active) in assay [2]; 1.98% (active) in [3]; -15.5% (active) in assay [4]; 4.52% (active) in [5]; -54.3% (active) in assay [10]. The results for the growth in assay [7], in assay [8] and in [9] were -37.3% (active), -29% (active) and -47.3% (active), respectively.
As to `CCOC(=O)C1=C(COCCN)NC(C)=C(C(=O)OC)C1c1ccccc1Cl` (configuration not stated), the growth is 11.4% in [1]; 72.3% in [2]; 102% in assay [3]; 52.8% in [4]; 66.9% in assay [5]; 60.5% in [10]. The values for the growth in [7], in assay [8] and in assay [9] were 32.3%, 75.9% and 90.2%, respectively.
In the case of `O=[N+]([O-])c1ccc(Oc2cccc(C(F)(F)F)c2)c([N+](=O)[O-])c1`, the growth in assay [1] was -4.93% (active); in [2], 92.2%; in assay [3], 74.5%; in [4] it was 18.3%; in [5], 88.9%; in [10], 34.1%. Further, the growth in [7] was 8.07% (active); in assay [8], 104%; in assay [9], 11.7%.
In the case of `O=C1OC(c2ccc(-c3ccccc3)cc2)=C/C1=C/c1cccs1`, the growth in assay [1] was 125%; in assay [2], 95.7%; in [3], 131%; in [4], 100%; in [6], 78.2%; in assay [10] it was 74.6%. The growth in [7] is 99.4%; in assay [8], 102%.
As to `O=C1c2ccccc2C(=O)c2c1cccc2-n1nnc2ccccc21`, the growth in assay [1] is 106%; in [2] it was 90.8%; in [3], 104%; in assay [4], 99.8%; in assay [6], 112%; in [10] it was 103%. Besides, the growth in assay [7] is 100%; in [8] it was 118%.
`Cc1ccccc1-c1cc(Cc2ccccc2O)c(=O)[nH]n1`: the growth in assay [1] was 139%; in assay [2], 106%; in [3] it was 123%; in [4] it was 103%; in assay [6], 94.8%; in assay [10], 95.3%. The growth in [7] is 100%; in assay [8], 131%.
